Test [1] can be described thus: ATG_ISRE_CIS: Attagene CIS-FACTORIAL HepG2 Assay for human Interferon Regulatory Factor 1 (IRF1) binding to an Interferon-Stimulated Response Element (ISRE) (AID 2282948). The note with it: HepG2 ISRE cis-reporter (Attagene), mRNA transcription readout; actives raise or lower the signal. In a few lines: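 Read-out: fluorescent RT-PCR products resolved by capillary electrophoresis, reporting endogenous transcription factor activity via ISRE-driven reporter mRNA in transfected HepG2 cells dosed for 24 h; gain or loss fitted relative to DMSO.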

Test [2] can be described thus: ATG_M_32_CIS: Attagene CIS-FACTORIAL HepG2 Assay for M32 Transcription Factor (Internal Marker) (AID 2282949).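 Further: background control marker of the multiplexed CIS panel rather than a real target.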 The note with it: HepG2 Attagene cis-factorial M32 reporter, mRNA; actives raise or lower the signal. In a few lines: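 HepG2 transfectants (cis-regulated reporter transcription units) dosed 24 h. Reporter mRNA by RT-PCR plus CE, analysed as gain or loss relative to DMSO.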

Test [3] in a line: ATG_M_06_CIS: Attagene CIS-FACTORIAL HepG2 Assay for M06 Transcription Factor (Internal Marker) (AID 2282950). The note with it: HepG2 Attagene CIS-FACTORIAL M06 internal marker reporter; actives raise or lower the signal. In a few lines: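 Fluorescence-labelled RT-PCR products from cis-promoter reporter units, cut with HpaI and resolved by capillary electrophoresis, give the signal. Cells are human HepG2, dosed for 24 h. Serves as background control, fitted relative to DMSO.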

The target of test [4] is Hypoxia-inducible factor 1-alpha (Homo sapiens) (UniProt Q16665). The test is described as follows: ATG_HIF1a_CIS: Attagene CIS-FACTORIAL HepG2 Assay for human Hypoxia Inducible Factor 1 (HIF1A) (AID 2282951). The note with it: HepG2 Attagene cis-factorial HIF1a reporter transcription; actives raise or lower the signal. Summed up:
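Cis-element reporter constructs were transiently transfected into HepG2 cells, which were treated for 24 h; reporter RNA was reverse-transcribed, amplified, labelled and resolved by capillary electrophoresis.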

In test [5] the target is Heat shock factor protein 1 (Homo sapiens) (UniProt Q00613). The test is described as follows: ATG_HSE_CIS: Attagene CIS-FACTORIAL HepG2 Assay for human Heat Shock Transcription Factor 1 (HSE) (AID 2282953). The note with it: HepG2 HSE cis-reporter, Attagene RNA transcription; actives raise or lower the signal. Summed up: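 After a 24 h incubation with test chemical, transfected HepG2 cells were harvested for RNA; reporter transcripts were measured by RT-PCR and capillary electrophoresis. Values reflect gain or loss of signal relative to DMSO.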

Test [6] can be described thus: ATG_MRE_CIS: Attagene CIS-FACTORIAL HepG2 Assay for human Metal Responsive Element (MRE) (AID 2282954). The note with it: HepG2 MRE cis-reporter transcription, Attagene multiplex; actives raise or lower the signal. Summed up:
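Endogenous MRE-dependent transcription read as reporter mRNA in transiently transfected human HepG2 cells at 24 h. RNA reverse-transcribed, PCR-amplified, labelled and resolved by capillary electrophoresis; gain or loss relative to DMSO.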

Test [7] is described as follows: ATG_PBREM_CIS: Attagene CIS-FACTORIAL HepG2 Assay for human Phenobarbital-responsive Enhancer Module (PBREM) (AID 2282955). The conditions noted are these: HepG2 PBREM cis-reporter, Attagene multiplexed transcription; actives raise or lower the signal. In a few lines: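 Multiplexed cis-reporter readout in human hepatoma HepG2 cells; PBREM-regulated transcript quantified after 24 h exposure by fluorescent RT-PCR fragment analysis. Signal changes up or down fitted relative to DMSO.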

Test [8] has as its target Paired box protein Pax-6 (Homo sapiens) (UniProt P26367). The test is described as follows: ATG_Pax6_CIS: Attagene CIS-FACTORIAL HepG2 Assay for human Paired Box 6 (PAX6) (AID 2282956). The note with it: HepG2 CIS-FACTORIAL PAX6 reporter transcription, RNA readout; actives raise or lower the signal. In a few lines:
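Readout: reporter transcript fluorescence after RT-PCR and capillary electrophoresis. Cells: HepG2, transiently transfected with cis-regulated MRTUs. Exposure 24 h. Gain or loss of signal fitted bidirectionally relative to DMSO.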

Test [9] is described as follows: ATG_PXRE_CIS: Attagene CIS-FACTORIAL HepG2 Assay for human Pregnane X Receptor Element (PXRE) (AID 2282957). The note with it: HepG2 Attagene CIS-FACTORIAL PXRE reporter, mRNA; actives raise or lower the signal. Summed up: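 Endogenous transcription factor activity in HepG2 was gauged through induction of reporter mRNA driven by a cis-regulating promoter element, sampled 24 h post-treatment. Activity was fitted in both directions against DMSO negative control.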

The target in test [10] is Hepatocyte nuclear factor 6 (Homo sapiens) (UniProt Q9UBC0). The test is described as follows: ATG_HNF6_CIS: Attagene CIS-FACTORIAL HepG2 Assay for human Hepatocyte Nuclear Factor 6 (HNF6) (AID 2282952). The conditions noted are these: HepG2 Attagene cis-factorial HNF6 reporter transcription; actives raise or lower the signal. In a few lines: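 Endogenous transcription factor activity in human HepG2 liver cells was captured through cis-regulated reporter constructs. After 24 h treatment, reporter mRNA was measured by RT-PCR with capillary electrophoresis, and activity was fitted in both directions relative to DMSO.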

SMILES strings stand for the structures. Calls of active or inactive are those of the source. How the source made its calls: active means hit-call score of the fitted dose curve at least 0.9, where 1 is the maximum; inactive means score below 0.9.

Heat shock factor protein 1 (Homo sapiens), sequence (Q00613 whole entry, looked up): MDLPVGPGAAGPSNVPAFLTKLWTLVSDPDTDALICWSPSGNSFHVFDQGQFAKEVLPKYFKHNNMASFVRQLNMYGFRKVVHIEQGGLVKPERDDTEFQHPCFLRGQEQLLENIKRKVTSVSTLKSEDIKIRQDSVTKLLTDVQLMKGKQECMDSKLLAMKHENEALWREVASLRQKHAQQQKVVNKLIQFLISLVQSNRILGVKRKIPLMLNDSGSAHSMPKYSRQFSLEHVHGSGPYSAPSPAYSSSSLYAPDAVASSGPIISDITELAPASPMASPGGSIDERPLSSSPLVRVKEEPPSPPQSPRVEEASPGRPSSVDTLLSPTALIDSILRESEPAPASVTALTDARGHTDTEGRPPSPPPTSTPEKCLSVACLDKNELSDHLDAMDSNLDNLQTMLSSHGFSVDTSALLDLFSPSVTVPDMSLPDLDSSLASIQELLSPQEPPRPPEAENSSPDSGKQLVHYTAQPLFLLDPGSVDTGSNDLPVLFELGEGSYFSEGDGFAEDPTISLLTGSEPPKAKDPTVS
Hypoxia-inducible factor 1-alpha (Homo sapiens), sequence (Q16665 whole entry, looked up): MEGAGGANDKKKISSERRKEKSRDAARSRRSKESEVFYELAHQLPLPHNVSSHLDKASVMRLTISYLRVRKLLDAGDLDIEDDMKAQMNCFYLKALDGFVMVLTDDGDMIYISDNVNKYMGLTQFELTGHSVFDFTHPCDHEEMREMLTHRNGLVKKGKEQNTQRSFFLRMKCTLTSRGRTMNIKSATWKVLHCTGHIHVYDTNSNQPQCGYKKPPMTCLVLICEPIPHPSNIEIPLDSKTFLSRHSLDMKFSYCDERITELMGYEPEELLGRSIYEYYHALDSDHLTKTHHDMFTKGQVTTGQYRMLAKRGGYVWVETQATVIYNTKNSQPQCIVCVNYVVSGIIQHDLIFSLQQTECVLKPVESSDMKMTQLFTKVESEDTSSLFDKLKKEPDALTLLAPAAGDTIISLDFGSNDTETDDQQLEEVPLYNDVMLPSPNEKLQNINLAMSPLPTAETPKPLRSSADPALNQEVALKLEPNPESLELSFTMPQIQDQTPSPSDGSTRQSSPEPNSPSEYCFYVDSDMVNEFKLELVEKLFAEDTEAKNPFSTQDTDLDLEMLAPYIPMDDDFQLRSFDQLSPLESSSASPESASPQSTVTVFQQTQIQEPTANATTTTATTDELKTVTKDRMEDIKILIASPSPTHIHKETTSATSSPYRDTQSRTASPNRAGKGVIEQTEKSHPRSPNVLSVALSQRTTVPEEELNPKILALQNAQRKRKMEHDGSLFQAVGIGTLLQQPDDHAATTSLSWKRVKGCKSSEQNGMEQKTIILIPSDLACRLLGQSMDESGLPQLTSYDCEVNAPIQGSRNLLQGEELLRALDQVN
Paired box protein Pax-6 (Homo sapiens), sequence (P26367 whole entry, looked up): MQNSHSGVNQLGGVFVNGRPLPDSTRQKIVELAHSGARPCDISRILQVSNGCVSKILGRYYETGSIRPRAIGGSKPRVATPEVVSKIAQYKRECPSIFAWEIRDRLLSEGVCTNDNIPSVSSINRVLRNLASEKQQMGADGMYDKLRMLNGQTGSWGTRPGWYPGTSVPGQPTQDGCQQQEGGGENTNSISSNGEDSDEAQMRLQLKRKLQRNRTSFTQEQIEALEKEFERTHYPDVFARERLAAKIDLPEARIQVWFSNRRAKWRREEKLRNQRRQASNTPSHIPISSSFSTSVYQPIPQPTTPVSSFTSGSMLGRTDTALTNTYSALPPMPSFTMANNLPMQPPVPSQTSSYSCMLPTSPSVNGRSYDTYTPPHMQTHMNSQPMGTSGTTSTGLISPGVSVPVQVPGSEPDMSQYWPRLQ
Hepatocyte nuclear factor 6 (Homo sapiens), sequence (Q9UBC0 whole entry, looked up): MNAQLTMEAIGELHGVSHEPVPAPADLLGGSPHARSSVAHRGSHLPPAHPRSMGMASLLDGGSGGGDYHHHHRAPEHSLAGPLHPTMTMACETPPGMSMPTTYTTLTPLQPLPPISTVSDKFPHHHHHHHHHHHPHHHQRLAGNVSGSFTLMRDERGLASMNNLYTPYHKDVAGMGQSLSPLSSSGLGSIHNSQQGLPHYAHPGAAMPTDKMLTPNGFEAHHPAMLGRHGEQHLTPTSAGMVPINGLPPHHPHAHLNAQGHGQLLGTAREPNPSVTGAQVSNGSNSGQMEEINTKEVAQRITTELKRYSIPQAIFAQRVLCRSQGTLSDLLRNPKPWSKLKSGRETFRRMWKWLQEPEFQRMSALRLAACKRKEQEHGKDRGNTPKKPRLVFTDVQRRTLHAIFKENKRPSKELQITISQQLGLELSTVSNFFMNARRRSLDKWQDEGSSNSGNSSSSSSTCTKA

With `COc1cc(OC)nc(NC(=O)NS(=O)(=O)c2ncccc2C(=O)N(C)C)n1`, the compound was classed as inactive in test [1], in test [2], in test [3], in [4], in test [5] and in test [6]. In addition, the result in test [7], in test [8] and in [9] was inactive.
Take `O=C(CCl)CCl`: the half-maximal activity concentration (AC50) is 33.4 µM (active) in test [1]; 54.6 µM (active) in test [2]; 45.6 µM (active) in test [4]; 33.4 µM (active) in [10]; 58.7 µM (active) in test [5]; 48.9 µM (active) in test [6]. The AC50 is 41.3 µM (active) in test [8] and 49.3 µM (active) in [9]. The outcome in test [3] was inactive.
Take `Oc1ccc(-c2ccccc2)cc1`: the concentration at half-maximal activity (AC50) is 179 µM (active) in [1], 149 µM (active) in [6], 176 µM (active) in test [7] and 100 µM (active) in test [8]. In addition, the compound was called inactive in test [2], in test [3], in test [4], in test [10] and in [9].
For `O=[N+]([O-])c1c(Cl)c(Cl)cc(Cl)c1Cl`, the outcome in test [1], in test [3], in test [4], in test [10], in test [5] and in test [6] was inactive. Also, in test [8], the result was inactive. Besides, the figures for the AC50 in test [2] and in test [9] were 0.0842 µM (active) and 18.2 µM (active), respectively.
On to `O=[N+]([O-])c1ccc2c3c(cccc13)CC2`, for which the compound was classed as inactive in [1], in [2], in test [3], in test [10], in test [6] and in test [8]. The results for the AC50 in [4] and in test [9] were 26.7 µM (active) and 4.23 µM (active), respectively.
Consider `C[C@H]1O[C@@H](O[C@H]2[C@@H](O)C[C@H](O[C@H]3[C@@H](O)C[C@H](O[C@H]4CC[C@@]5(C)[C@H](CC[C@@H]6[C@@H]5CC[C@]5(C)[C@@H](C7=CC(=O)OC7)CC[C@]65O)C4)O[C@@H]3C)O[C@@H]2C)C[C@H](O)[C@@H]1O`, for which the AC50 in test [1] was 0.254 µM (active); in test [10] it was 0.0564 µM (active); in [9], 0.0564 µM (active). The call in test [2], in test [3], in test [4], in [6], in test [7] and in test [8] was inactive.
For `CCC[CH2][Sn]([Cl])([Cl])[Cl]`, the compound was classed as inactive in test [1], in test [2], in test [3], in test [4], in [5] and in test [6]. The result in test [7], in [8] and in test [9] was inactive.
Regarding `Clc1nc(Cl)nc(Cl)n1`, the outcome in [1], in [2], in test [3], in test [4], in [6] and in test [7] was inactive. Further, the outcome in [8] was inactive. In addition, the figures for the AC50 in test [5] and in [9] were 144 µM (active) and 34.9 µM (active), respectively.
Regarding `N#CCCO`, the outcome in [1], in test [2], in test [3], in [4], in [10] and in test [5] was inactive. Also, the compound was called inactive in test [6], in test [8] and in test [9].
For the compound `[O-][Cl+2]([O-])O`, the result in [1], in test [2], in test [3], in [4], in [5] and in [6] was inactive. Moreover, the result in test [7] and in test [8] was inactive. Also, in test [9], the AC50 was 69 µM (active).
Take `O=C(c1ccccc1)C(Cl)Cl`: the concentration at half-maximal activity (AC50) was 14.9 µM (active) in [1], 26.7 µM (active) in [6] and 26.8 µM (active) in test [8]. Moreover, the compound was called inactive in test [2], in test [3], in test [4], in test [10], in test [5] and in test [9].
For the compound `CCOP(=S)(OCC)SCCS(=O)(=O)CC`, the compound was classed as inactive in test [1], in test [2], in [3], in [4], in [10] and in test [5]. Moreover, the result in [6] and in [8] was inactive. Also, in test [9], the concentration at half-maximal activity (AC50) was 11.5 µM (active).
`O=C(Cl)c1ccc(Cl)cc1`: the call in test [1], in test [2], in [3], in test [4], in test [10] and in test [5] was inactive. The result in test [6], in [8] and in test [9] was inactive.
Consider `N#CCc1ccc(Cl)cc1`, for which the result in [1], in test [2], in test [3], in [4], in test [10] and in test [5] was inactive. The outcome in [6] and in [8] was inactive. For the same compound, the half-maximal activity concentration (AC50) in test [9] was 48.5 µM (active).
Regarding `NC(=S)Nc1ccccc1`, the compound was called inactive in test [1], in test [2], in test [3], in test [4], in test [10] and in [5]. For the same compound, the compound was classed as inactive in test [6], in [8] and in test [9].
Consider `O=c1[nH]c(=O)[nH]c(=O)[nH]1`, for which the compound was classed as inactive in [1], in [2], in test [3], in [4], in test [5] and in [6]. In addition, the outcome in test [7], in test [8] and in test [9] was inactive.
On to `Cl/C=C\C[N+]12CN3CN(CN(C3)C1)C2`, for which the AC50 in test [1] was 100 µM (active); in [5], 158 µM (active); in [9], 45.2 µM (active). Besides, the compound was called inactive in test [2], in [3], in test [4], in test [6], in test [7] and in test [8].
Turning to `Cc1cc(=O)[nH]o1`, the result in test [1], in test [2], in test [3], in [4], in [10] and in test [5] was inactive. Also, the outcome in [6] and in test [8] was inactive. For the same compound, the half-maximal activity concentration (AC50) in [9] was 42.8 µM (active).
For the compound `C=CC(=O)OCCCCCC(C)C`, the result in test [1], in test [2], in test [3], in test [4], in test [10] and in test [5] was inactive. For the same compound, the compound was classed as inactive in test [6] and in [8]. The concentration at half-maximal activity (AC50) in test [9] is 69.5 µM (active).

Values taken from PubChem BioAssay (EPA / NIEHS).
